Screening data from PubChem.
MBNL1-CUG inh = blocks human MBNL1 binding to CUG repeat RNA. Potency, µM (top dose mostly 57.5 µM), hits mostly inhibitors. TR-FRET MBNL1-His/biotin-(CUG)12 binding, 665/545 ratio. Q9NR56. AID 2675. 0.036% of 280,000 active; active = well fitted inhibition curve with a large enough effect in the signal ratio, with a control signal flat, not every such curve was filed as active; inconclusive = small, poorly fitted or top-dose-only effect, or effect the other way, or a change in a side signal; inactive = no such curve, though single readings can be large or run the other way; the % refers to the signal ratio
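His-tagged MBNL1 binding to biotinylated (CUG)12 RNA was measured by TR-FRET using terbium anti-His antibody (0.055 ng/ul final) and streptavidin-XL665 (5 nM final). Compounds were titrated 92 nM to 58 uM; 60 min at room temperature.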
CBFb-RUNX1 inh = inhibitors of human CBF-beta and RUNX1 interaction | Q01196+Q13951 | AID 1477 | 230,000 tested, under 10 active | Potency, µM (doses to about 59.8 µM), usual class: inhibitors | AlphaScreen CBFb-His/RUNX1-biotin binding, biochemical
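Room-temperature protein-protein interaction test with 30 nM each of His-tagged CBF-beta and biotinylated RUNX1, 15 min with compound, then 90 min with nickel plus streptavidin beads. Signal read in AlphaScreen mode.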
VP16 counter = counter-screen for ROR gamma inhibitors: Gal4-VP16 reporter; Drosophila S2 Gal4-VP16 UAS-luciferase, luminescence, 20 h; Potency, µM (doses to about 53.6 µM), usual class: inhibitors; 3.5% of 310,000 active; AID 2546;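 also: Gal4-VP16 expression switched on by copper sulfate through the metallothionein promoter; nearly all actives have a fitted effect of over 50% in size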
Six1-Eya2 inh = inhibitors of human Six1/Eya2 interaction | Q15475+O00167 | AlphaScreen GST-Six1/His-Eya2 binding, biochemical; stronger effect = lower value | 0.56% of 360,000 active | AID 651725 | activity change, % (concentration not given with the values); in the data active = activity change below about -65%; inconclusive = mostly about -30% to -63%
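Homogeneous AlphaScreen proximity assay pairing GST-Six1 with His-tagged Eya2 (added as 5X mix: 250 nM and 500 nM) in 50 mM Tris pH 8.0, 300 mM NaCl, 1 mM TCEP. Glutathione donor and nickel acceptor beads; 1 h, 37 °C, dark.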
CtBP-E1A blk = CtBP/E1A binding inhibition. AID 651724. activity change, % (concentration not given with the values). AlphaScreen GST-E1A/His-CtBP binding, 1536-well; stronger effect = lower value. 0.49% of 340,000 active; in the data active = activity change below about -65%; inconclusive = mostly about -30% to -63%
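In 5 uL wells, 23 nL compound meets equimolar GST-E1A and His-CtBP (5X stock 125 nM each) for 2 h, 37 °C. Beads (5X, 50 ug/mL) then 1 h, 37 °C, dark.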
RORg inh = inhibitors of mouse ROR gamma transcriptional activity; P51450; Drosophila S2 Gal4-RORgamma UAS-luciferase reporter, 20 h; AID 2551; Potency, µM (highest dose often 53.6 µM), most hits filed as inhibitors; 5.4% of 310,000 active; also: nearly all actives have a fitted effect of over 60% in size
Target sequence (P51450 whole entry, looked up, the tested form may be a part): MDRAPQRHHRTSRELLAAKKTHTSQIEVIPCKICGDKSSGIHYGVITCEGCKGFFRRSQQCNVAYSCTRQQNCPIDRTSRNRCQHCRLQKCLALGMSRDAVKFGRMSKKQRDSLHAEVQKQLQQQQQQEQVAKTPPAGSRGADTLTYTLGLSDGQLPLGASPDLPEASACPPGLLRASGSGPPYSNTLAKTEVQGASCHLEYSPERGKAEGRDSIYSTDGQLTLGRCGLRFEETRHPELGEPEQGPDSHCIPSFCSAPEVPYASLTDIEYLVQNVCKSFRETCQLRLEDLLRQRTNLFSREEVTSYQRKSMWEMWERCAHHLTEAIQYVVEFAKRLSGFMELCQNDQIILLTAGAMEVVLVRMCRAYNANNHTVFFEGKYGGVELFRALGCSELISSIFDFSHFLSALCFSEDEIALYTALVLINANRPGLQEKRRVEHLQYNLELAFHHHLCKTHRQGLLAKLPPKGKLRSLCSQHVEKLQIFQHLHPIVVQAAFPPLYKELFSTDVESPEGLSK
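A Gal4/UAS one-hybrid system in insect cells: metallothionein-promoter Gal4–ROR gamma fusion plus Photinus luciferase reporter. Copper sulfate 700 uM final, 20 hr ambient incubation, luminescent detection after 10 min with reagent.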
Numbers stand for hits; - = inactive; ? = inconclusive; . = no result given; [ ] = remark or other dose. Only some compounds are listed: those with a hit (about 5.5% of all), similar ones and a draw of the others. Unless noted, calls follow the shape of the dose curve; as a rule, active = well fitted curve in the direction sought with a large enough effect; inconclusive = small, poorly fitted or top-dose-only effect, or another doubt; inactive = no such curve, though single readings can be large; an effect the other way counts as inactive or inconclusive.

SMILES	MBNL1-CUG inh	CBFb-RUNX1 inh	VP16 counter	Six1-Eya2 inh	CtBP-E1A blk	RORg inh
O=C(Nc1cccc(O)c1)c1cc(-c2cccs2)on1	-	.	3.5µM	-	-	2µM
COc1ccccc1NS(=O)(=O)c1cccc(C(=O)N/N=C/c2ccc3c(c2)OCCO3)c1	-	-	-	?	-	-
COc1cc(CCCN2C(N)=NC[C@@H]2Cc2ccccc2)cc(OC)c1OC	-	-	-	-	-	-
CC1(NS(=O)(=O)c2ccc(Cl)s2)CCS(=O)(=O)C1 (centres undefined)	.	.	.	-	-	.
COc1ccccc1NS(=O)(=O)c1cc(C(=O)NCCCN2CCCC2=O)ccc1C	.	.	.	-	-	.
O=C(NNC(=S)Nc1ccccc1Cl)C1CC1	-	-	?	-	-	11µM
O=C(Nc1nnc(-c2ccc(Cl)cc2)o1)Nc1ccccc1Cl	-	-	-	-	-	-
COC(=O)CCC(=O)Nc1ccc(NC(=O)CCC(=O)OC)cc1	-	-	-	-	-	-
C=CCn1c(C)cc(C(=O)CSc2nc3ccccc3c(=O)[nH]2)c1C	-	-	?	-	-	-
CN(C)S(=O)(=O)c1ccc(NC(=O)/C=C/c2ccccc2Cl)cc1	-	-	-	-	-	0.501µM
CC(C)(O)C(=O)NNC(=S)NCc1ccco1	-	-	-	-	.	-
Cc1cc(C)cc(NC(=S)NCc2cccn2C)c1	-	-	10µM	-	-	2.8µM
CCN(CC)c1ccc(/C=N/N2CCN(Cc3ccccc3Cl)CC2)cc1	-	.	-	-74	-	-
CCC(C)(O)C(=O)N[C@H]1CCCN1C(=O)/C=C/c1ccccc1 (some centres undefined)	.	.	.	-	-	.
CN1/C(=C\C(=O)COC(=O)Cn2nnc(-c3ccccc3)n2)C(C)(C)c2ccccc21	-	-	28µM	-	-	-
Cc1cnc(NC(=O)c2cc3c(C)nn(Cc4ccccc4Cl)c3s2)s1	.	-	4.5µM	-	-	3.5µM
COc1ccc(-c2nn(-c3ccccc3)cc2/C=N/NC(N)=S)cc1OC	.	?	1µM	-	-	1.12µM
OC(CNCCc1ccc(C(F)(F)F)cc1)COc1cccc2ccccc12 (centres undefined)	-	-	13µM	-	.	?
Oc1c(CN2CCOCC2)cc(COCc2ccccc2)c2cccnc12	-	.	0.089µM	-92	-88	0.79µM
CN1CCN(C(=O)c2cc([N+](=O)[O-])ccc2Cl)CC1	?	.	-	-	-	-
Cc1ccc(CC(=O)N2CCN(c3ccc([N+](=O)[O-])cc3)CC2)cc1	?	.	35.5µM	-	-	?
O=C(CCc1ccccc1)NC(=S)Nc1cccc(Br)c1	-	-	?	-	-	11.2µM
COc1ccc2c(c1)c1nc3ccccc3nc1n2Cc1ccc(OC)c(OC)c1	-	-	?	-	-	?
O=c1oc(-c2ccccc2)nc2c1C1(CCCCC1)Cc1ccccc1-2	-	-	-	-	-	-
CC(=O)Nc1cc(-c2cccnc2)cn2c(-c3ccc(F)cc3)cnc12	.	.	.	-	-	.
SMILES	MBNL1-CUG inh	CBFb-RUNX1 inh	VP16 counter	Six1-Eya2 inh	CtBP-E1A blk	RORg inh
COc1ccc([C@H]2C[C@H](O)[C@@H](n3cc(COC(=O)c4ccccc4)nn3)CN2C(=O)C2CCCCC2)cc1	.	.	.	-	-	.
C/C(=N\NC(=O)CC#N)c1cc2ccccc2oc1=O	?	-	6.3µM	?	-	6.3µM
Cc1c(Cl)cccc1NC(=S)N1CCOCC1	?	-	-	-	-	-
Cc1ccc(OCC(=O)c2cc(C)c(C)cc2C)c([N+](=O)[O-])n1	-	-	?	-	-	11µM
O=C1C(NS(=O)(=O)c2ccc(Cl)cc2)=C(N2CCCCC2)C(=O)c2ccccc21	?	-	?	-80	-81	-
CC(=O)N1C2(C=CC1(C)C(=O)NCc1ccc(C)o1)CCCCC2 (centres undefined)	.	?	?	.	.	-
Cc1nc(C(=O)O)cc2c1[nH]c1ccccc12	.	.	.	-	-	.
O=C(NNc1ccccn1)C(=O)NNS(=O)(=O)c1ccc(F)cc1	-	-	-	-90	-92	-
COc1cc(/C(C)=N/NC(=S)NC(C)C)cc(OC)c1OC	-	-	5µM	-	-	3.2µM
CCC(Cc1ccccc1)NC(=O)C1CCN(c2nn3c(=O)cc(C)nc3s2)CC1 (centres undefined)	-	.	-	-	.	-
Cc1[nH]c2c(C)cccc2c(=O)c1CN1CCCCCC1	-	.	-	-	.	-
Cc1cc(C)nc(N/N=C2/CCCC/C2=C\c2ccccc2)n1	-	-	10µM	-	-	1.4µM
Cc1ccc(-c2cc(-c3ccccc3[N+](=O)[O-])[nH]n2)c(O)c1	-	-	?	-	-	18µM
CC(=O)c1cccc(NC(=S)NC(=O)c2ccccc2Br)c1	-	-	-	-	-	11µM
S=C(Nc1ccc2c(c1)OCO2)NC1CCN(Cc2ccccc2)CC1	-	-	-	-	-	-
Cc1nn(CC(=O)NNC(=S)NCC2CCCO2)c(C)c1Br (centres undefined)	-	.	-	-	-	-
N=C1SCC(=O)N1c1ncc(Cc2ccccc2Cl)s1	-	-	0.71µM	-	-	126µM
Cc1cc(OC(=O)c2cccc(Br)c2)c([N+](=O)[O-])c(=O)[nH]1	-	.	-	-	-	-
COc1ccccc1N1CCN(Cc2ccc(O)c3ncccc23)CC1	-	-	?	-91	-90	0.5µM
COc1ccc2[nH]c(C(=O)N/N=C/c3ccc(O)cc3O)cc2c1	-	.	-	-80	.	?
O=C(c1ccc(Cl)c(S(=O)(=O)N2CCOCC2)c1)N(Cc1ccco1)Cc1cccs1	.	.	.	-	-	.
O=C(O)c1cc(=O)c2cc(Cl)ccc2[nH]1	.	-	-	.	.	-
CC(N)=Nc1ccc([N+](=O)[O-])cc1	?	-	-	-	-	-
